Bioassay records: PubChem BioAssay, National Center for Advancing Translational Sciences (NCATS)
CCT modulator – cytosolic chaperonin activity modulation; purified chaperonin ATPase assay, HTRF ADP detection, 30 min; activity change, % (test concentration not listed), hits read low; 360,000 tested, 0.3% active; AID 651819; in the data active = activity change below about -30%; note: % is set by controls: 0 for no effect and ±100 for the full control effect
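We incubate TRiC, 40 or 20 nM final, with library compounds at 76 uM and 10 uM ATP for 30 min at 37 °C. ADP formed is detected with Transcreener HTRF reagents after 30 min at room temperature.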
Rango dissoc inh – prevents RanGTP from dissociating the Rango-importin beta complex. Biochemical FRET Rango-importin beta, RanGTP-induced dissociation. Potency, µM (series often up to 46.1 µM), for inactives: top-dose activity change, negative = inhibition. 340,000 tested, 0.071% active. AID 540253; note: potency is the fitted concentration of half-maximal effect; % of control where 0% means no effect; nearly all actives have a fitted effect of over 45% in size
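Rango (0.1 uM)–importin beta (0.25 uM) complex; RanGTP-RCC1 trigger; 45 min RT; CFP/YFP FRET read.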
hERG WT inh – KCNH2 (human, wildtype) channel inhibition; U2OS, BacMam KCNH2, thallium flux FluxOr; stronger effect = lower value; 340,000 tested, 0.37% active; activity change, % at 1.84 µM; AID 720551; Q12809;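 active = maximum activity change below -70%; inconclusive = maximum activity change between -70% and -50%; inactive = maximum activity change above -50%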; note: % is set by controls: 0 for no effect and ±100 for the full control effect
Target sequence (Q12809 whole entry, looked up): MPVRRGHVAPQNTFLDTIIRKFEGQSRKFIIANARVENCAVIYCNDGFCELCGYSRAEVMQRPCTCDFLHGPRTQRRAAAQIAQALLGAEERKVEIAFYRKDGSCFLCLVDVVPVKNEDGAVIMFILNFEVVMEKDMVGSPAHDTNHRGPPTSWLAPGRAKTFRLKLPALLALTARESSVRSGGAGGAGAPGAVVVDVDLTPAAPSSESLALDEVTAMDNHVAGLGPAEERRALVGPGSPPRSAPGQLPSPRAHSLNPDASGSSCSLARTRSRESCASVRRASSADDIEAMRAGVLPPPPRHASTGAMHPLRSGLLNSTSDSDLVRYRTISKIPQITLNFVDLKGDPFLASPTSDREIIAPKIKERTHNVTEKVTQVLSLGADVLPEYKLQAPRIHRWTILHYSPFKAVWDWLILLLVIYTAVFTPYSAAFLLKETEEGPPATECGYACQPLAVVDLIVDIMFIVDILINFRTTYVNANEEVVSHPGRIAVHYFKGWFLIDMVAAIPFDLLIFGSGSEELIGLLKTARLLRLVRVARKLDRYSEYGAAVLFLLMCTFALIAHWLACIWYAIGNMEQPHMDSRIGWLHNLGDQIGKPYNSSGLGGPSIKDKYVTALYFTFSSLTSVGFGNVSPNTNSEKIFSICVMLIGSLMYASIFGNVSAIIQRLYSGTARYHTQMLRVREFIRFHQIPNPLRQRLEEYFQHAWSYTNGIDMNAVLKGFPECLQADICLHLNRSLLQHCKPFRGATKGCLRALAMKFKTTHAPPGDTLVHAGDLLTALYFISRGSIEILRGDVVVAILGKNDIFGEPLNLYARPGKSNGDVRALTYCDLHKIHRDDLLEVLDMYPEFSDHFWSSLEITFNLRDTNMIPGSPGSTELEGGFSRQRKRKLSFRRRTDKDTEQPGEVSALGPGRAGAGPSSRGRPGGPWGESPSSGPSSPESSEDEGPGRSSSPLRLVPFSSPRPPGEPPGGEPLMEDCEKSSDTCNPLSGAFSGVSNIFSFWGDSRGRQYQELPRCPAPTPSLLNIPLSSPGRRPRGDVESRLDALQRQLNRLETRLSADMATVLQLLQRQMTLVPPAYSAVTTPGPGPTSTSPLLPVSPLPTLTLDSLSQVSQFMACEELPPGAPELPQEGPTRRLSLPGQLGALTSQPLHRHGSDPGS
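U2OS cells transduced with wild-type KCNH2 virus are loaded with FluxOr dye for 45 min, and thallium flux is measured in kinetic reads before and after stimulation buffer. Rate constants are normalized to DMSO controls.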
KCNH2 3.1 inh – inhibitors of human KCNH2 3.1 potassium channel isoform. U2OS KCNH2 3.1, thallium flux FluxOr; stronger effect = lower value. activity change, % (tested at about 1.8 µM). 340,000 tested, 0.95% active;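 active = maximum activity change below -70%; inconclusive = maximum activity change from -70% to -50%; inactive = maximum activity change above -50%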;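 note: thallium influx rate constant from kinetic fluorescence after stimulation buffer; % is set by controls: 0 for no effect and ±100 for the full control effect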
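Measured as rate of thallium-driven FluxOr signal in transduced U2OS cells carrying the 3.1 channel, read kinetically for 2 min upon stimulation; values are rate constants scaled to DMSO control wells.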
Mm-Cpn inhibitor – M. maripaludis TRiC chaperonin inhibition | purified Mm-Cpn ATPase, ADP Transcreener TR-FRET | Potency, µM (highest dose often 76.9 µM), without a hit: top-dose activity, negative = inhibition, hits mostly inhibitors | 330,000 tested, 0.031% active | AID 504842; active = well fitted inhibition curve with a large enough effect; inconclusive = small, poorly fitted or top-dose-only effect; note: potency is the fitted concentration of half-maximal effect; % is set by controls: 0 for no effect and ±100 for the full control effect; nearly all actives have a fitted effect of over 80% in size
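25 nM Mm-CPN + cpd, 10 min 37°C; + 10 uM ATP, 30 min 37°C; buffer 30 mM Tris pH 7.4, 100 mM KCl, 5 mM MgCl2, 1 mM DTT; Transcreener ADP HTRF detection 30 min RT.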
Rango-impB inh – Rango-importin beta binding inhibition | Q14974 | Rango CFP/YFP FRET sensor + importin beta, 45 min | Potency, µM (top dose mostly 92.2 µM), without a hit: at the top dose inhibition of complex formation | 340,000 tested, 0.031% active | AID 540263;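 note: potency is the fitted concentration of half-maximal effect; 0% = DMSO wells and 100% = buffer wells lacking importin beta; nearly all actives have a fitted effect of over 15% in size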
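FRET biosensor (snurportin 1 IBB flanked by EYFP and cerulean), 50 nM, with compound 5 min, then 0.125 microM importin beta in PBS, 1 mM DTT, 0.02% Tween-20, 0.1% BSA. CFP/YFP ratio read after 45 min at room temperature; pre-read flags interference.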
An asterisk follows results filed as active. Shown are actives, neighbours in structure and some others; about 1.4% of the full set was active somewhere. Unless noted, calls come from the whole dose curve.

How did O=C(CN1CCN(C(=O)c2ccccc2)CC1)Nc1ncc(Br)cc1Br do in these assays?
CCT modulator: 1; Rango dissoc inh: 0%; hERG WT inh: -20; KCNH2 3.1 inh: -85*; Mm-Cpn inhibitor: -1%; Rango-impB inh: -2%

What do the screens show for `Cc1ccc(C(=O)NC2CCCCC2)cc1S(=O)(=O)N1CCCC1`?
CCT modulator: 2; Rango dissoc inh: 8%; hERG WT inh: 8; KCNH2 3.1 inh: 8; Mm-Cpn inhibitor: -1%; Rango-impB inh: 2%

How did Cc1ccc(OC(C)C(=O)Nc2ccc(Cl)cn2)c([N+](=O)[O-])n1 (centres undefined) do in these assays?
CCT modulator: -2; Rango dissoc inh: 2%; hERG WT inh: -4; KCNH2 3.1 inh: 2; Mm-Cpn inhibitor: 1%; Rango-impB inh: -4%

How did CC(OC(=O)c1ccc(Cl)cc1)C(=O)NCC1CCCCC1 (centres undefined) do in these assays?
CCT modulator: -4; Rango dissoc inh: -8%; hERG WT inh: 6; KCNH2 3.1 inh: -1; Mm-Cpn inhibitor: -2%; Rango-impB inh: 0%

What do the screens show for `Cc1nc(N2CCOCC2)nc2c1CCC2`?
CCT modulator: -3; Rango dissoc inh: 0%; hERG WT inh: 7; Mm-Cpn inhibitor: -2%; Rango-impB inh: 5%

How did CN(C)c1cccc(C(=O)NCc2ccc3c(c2)OCO3)c1 do in these assays?
CCT modulator: -40*; Rango dissoc inh: 0%; hERG WT inh: 0; KCNH2 3.1 inh: -25; Mm-Cpn inhibitor: -5%; Rango-impB inh: -4%

Results for C=CCOc1ccccc1CN1CCC(Cc2ccccc2)CC1 ?
CCT modulator: -1; Rango dissoc inh: 3%; hERG WT inh: 39; KCNH2 3.1 inh: -87*; Mm-Cpn inhibitor: 1%; Rango-impB inh: 0%

What do the screens show for `COc1ccc(C2=NN(C(=O)CN3CCCCC3)C(c3ccc(C)cc3)C2)cc1` (centres undefined)?
CCT modulator: 1; Rango dissoc inh: -16%; hERG WT inh: 5; KCNH2 3.1 inh: -3; Mm-Cpn inhibitor: -2%; Rango-impB inh: -1%

How did CC(=O)c1c(OC(=O)c2ccco2)c2ccccc2n1C do in these assays?
CCT modulator: -2; Rango dissoc inh: inconclusive; hERG WT inh: 3; KCNH2 3.1 inh: 1; Mm-Cpn inhibitor: -5%; Rango-impB inh: -8%

What do the screens show for `CCn1nc(C)c(CN2CCC(C(=O)Nc3cccc(-c4cccc(F)c4)c3)CC2)c1C`?
CCT modulator: 0; Rango dissoc inh: 21%; hERG WT inh: inconclusive; KCNH2 3.1 inh: -78*; Mm-Cpn inhibitor: -2%; Rango-impB inh: -2%

What do the screens show for `COc1cccc(C2=CC(=O)C[C@H](c3ccc(Cl)cc3)C2)c1OC`?
CCT modulator: 1; Rango dissoc inh: 1%; hERG WT inh: 1; KCNH2 3.1 inh: -129*; Mm-Cpn inhibitor: -5%; Rango-impB inh: -1%

Results for CN1C[C@@H]2C(c3ccc(Cl)nc3)C3(c4ccc(C#N)cc4)CC2(C3)[C@H]1c1ccccc1 (some centres undefined) ?
CCT modulator: -2; Rango dissoc inh: 10%; hERG WT inh: 8; KCNH2 3.1 inh: -77*; Mm-Cpn inhibitor: 0%; Rango-impB inh: 4%

How did O=C1C(Cc2ccccc2)Nc2ncnc(N3CCc4ccccc4C3)c2N1Cc1ccc(Br)cc1 (centres undefined) do in these assays?
Mm-Cpn inhibitor: -12%

What do the screens show for `CC1CCN(Cc2c(C(=O)N/N=C/c3ccc(OC(C)C)cc3)nnn2-c2nonc2N)CC1`?
CCT modulator: 0; Rango dissoc inh: -13%; hERG WT inh: 1; KCNH2 3.1 inh: -112*; Mm-Cpn inhibitor: 3%; Rango-impB inh: 1%

How did Cc1c(C(=O)N(C)C)c2ccc(Cl)cc2n1O do in these assays?
CCT modulator: 0; Rango dissoc inh: -1%; hERG WT inh: 0; KCNH2 3.1 inh: -107*; Mm-Cpn inhibitor: 0%; Rango-impB inh: -6%

How did Cc1cc(=O)[nH]c2nnc(-c3ccc(Cl)cc3)n12 do in these assays?
CCT modulator: -1; Rango dissoc inh: 1%; hERG WT inh: 5; KCNH2 3.1 inh: -14; Mm-Cpn inhibitor: -2%; Rango-impB inh: 0%
